# Test results as given in PubChem BioAssay AID652115 (Broad Institute, 2013).
# “And” between values parts separate entries of the source, which are not always exact repeats. Equal values may be shown once. Screen size: about 330,000 compounds; about 3,800 (1.2%) were called active. No stated cut-off is given here; in the data, active means inhibition above about 15%; inconclusive means no clear call, values can overlap the other calls; inactive means below that. The entries come from a sample that favours actives as a whole. Some structures have more than one record in an assay (separate samples or runs), and their calls can disagree.
# Target: NAD-dependent protein deacylase sirtuin-5, mitochondrial (Homo sapiens) (UniProt Q9NXA8)
# Assay: SIRT5 desuccinylase inhibitors, primary screen, biochemical, fluorescence imaging, single point, set 5 (AID 652115)
# Settings: Purified SirT5, succinyl-peptide AMC, trypsin-coupled fluorescence; at 15 µM; stronger effect = higher value
# NAD-dependent protein deacylase sirtuin-5, mitochondrial (Homo sapiens), sequence (Q9NXA8 whole entry, looked up): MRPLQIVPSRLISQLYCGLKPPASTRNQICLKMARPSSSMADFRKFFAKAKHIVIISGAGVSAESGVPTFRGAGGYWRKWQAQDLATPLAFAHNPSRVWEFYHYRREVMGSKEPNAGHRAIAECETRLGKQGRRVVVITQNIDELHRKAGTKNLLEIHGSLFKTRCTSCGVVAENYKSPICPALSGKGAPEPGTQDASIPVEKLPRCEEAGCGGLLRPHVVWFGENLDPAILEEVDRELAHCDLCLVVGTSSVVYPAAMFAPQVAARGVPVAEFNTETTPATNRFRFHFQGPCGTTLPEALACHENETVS
row,SMILES,inhibition
1,CCc1nnc(NS(=O)(=O)c2ccc(NC(=O)c3cccc(OC(F)(F)C(F)F)c3)cc2)s1,-3.94% (inactive)
2,C=C[C@H](OC)[C@@H](O)c1ccc(OC)c(O)c1,-1.66% (inactive)
3,O=C(Nc1nnc(C2CC2)s1)c1cc(Cl)sc1Cl,-1.4% (inactive)
4,O=C(C[C@@H]1C[C@H]2c3cc(NS(=O)(=O)c4ccc(F)cc4)ccc3O[C@H]2[C@@H](CO)O1)NCc1ccccc1F,2.14% (inactive)
5,CC1COc2ccccc2N1C(=O)c1ccc(F)cc1 (configuration not stated),22.7% (active)
6,O=C(C[C@@H]1CC[C@@H]2[C@H](COC[C@@H](O)CN2Cc2ccc(F)cc2)O1)NCc1ccncn1,2.45% (inactive)
7,C[C@@H]1CN([C@H](C)CO)S(=O)(=O)c2ccc(C#CC3CCCCC3)cc2O[C@H]1CN(C)C(=O)Cc1ccncc1,0.678% (inactive) and -0.925% (inactive) and 15.2% (active)
8,C[C@@H]1CN([C@@H](C)CO)S(=O)(=O)c2ccc(/C=C/c3ccccc3)cc2O[C@H]1CN(C)Cc1cccnc1,5.97% (inactive)
9,Nc1nc2c(ncn2[C@@H]2O[C@H](CNCc3ccc(OCCCN4CCOCC4)cc3)[C@@H](O)[C@H]2O)c(=O)[nH]1,22.3% (active)
10,CCCNC(=O)C[C@H]1CC[C@H]2[C@@H](COC[C@@H](O)CN2C(=O)Nc2ccc(Cl)c(Cl)c2)O1,3.46% (inactive)
11,O=C(C=CC(=O)Nc1ccc(F)cc1F)Nc1ccc(F)cc1F,2.61% (inactive)
12,C[C@@H]1CN([C@@H](C)CO)C(=O)Cc2cc(NC(=O)CCCN(C)C)ccc2O[C@@H]1CN(C)Cc1ccc(-c2ccccc2)cc1,-0.666% (inactive)
13,O=C(C[C@@H]1CC[C@H]2[C@@H](COC[C@@H](O)CN2S(=O)(=O)c2cccc(Cl)c2)O1)N1CCCCC1,1.52% (inactive)
14,Cc1ccc(S(=O)(=O)N(C)C[C@@H]2Oc3cc(C4=CCCC4)ccc3S(=O)(=O)N([C@@H](C)CO)C[C@@H]2C)cc1,8.8% (inactive)
15,Cc1ccc(S(=O)(=O)N(C)C[C@@H]2Oc3ccc(NC(=O)Cc4cn(C)c5ccccc45)cc3C(=O)N([C@@H](C)CO)C[C@@H]2C)cc1,4.27% (inactive)
16,Cc1ccccc1C(=O)OC1OC(=O)C(Cl)=C1Nc1ccccc1 (configuration not stated),-2.37% (inactive)
17,COCC(=O)N1CC(=O)N2[C@H](CO)[C@@H](c3ccc(C#CC4CCCCC4)cc3)[C@@H]2C1,-3.9% (inactive)
